This is a sample that favours compounds with a hit; in the whole collection about 6.3% have one here.
TGFb SMAD3 inh – inhibitors of TGF-b signaling | HepG2 CAGA-GFP TGF-b/SMAD3 reporter, GFP fluorescence, 18 h; TGF-beta stimulated, 500 pg/mL final | Potency, µM (series often up to 46.1 µM), for inactives: at the top dose activity, negative = inhibition, hits mostly inhibitors | 410,000 compounds, 1.2% hits | AID 588855; note: % is set by controls: 0 for no effect and ±100 for the full control effect; nearly all actives have a fitted effect of over 65% in size
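TGF-beta reporter screen: HEPG2 CAGA-GFP, 1% FBS, 500 pg/mL TGF-beta final, 18 h; per-cell GFP summed per well; curves fitted and categorized by class.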
HepG2 viability – counter-screen for TGF-b inhibitors: cytotoxicity in HepG2 cells; HepG2 CAGA-GFP viability, ATP luminescence, 18 h; Potency, µM (doses to about 46.1 µM), for inactives: top-dose activity change, negative = cytotoxicity, usual class: cytotoxic; 410,000 compounds, 0.76% hits; AID 588856
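HepG2 CAGA-GFP cells (1000/well, DMEM with 1% FBS) received compound, then TGF-beta at 500 pg/mL final, and were incubated 18 hours at 37 degrees C. Viability was read by CellTiter-Glo luminescence. Media-only wells were set as complete cell-killing and DMSO as no toxicity.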
S2 tox – cell viability loss in ATXN counter-screen. S2 cells (HEK-293 line with an ATXN2-luciferase reporter) viability, CellTiter-Fluor protease fluorescence, 24 h. Potency, µM (titrated, usually from 56.7 µM), actives largely listed as cytotoxic. 400,000 compounds, 0.49% hits; note: nearly all actives have a fitted effect of over 40% in size
Gal4-VP16 FLuc – counter-screen for ROR gamma inhibitors: Gal4-VP16 reporter. Potency, µM (doses to about 53.6 µM), inactives show at the top dose activity, negative = inhibition, hits mostly inhibitors. 310,000 compounds, 3.5% hits. Drosophila S2 Gal4-VP16 UAS-luciferase, luminescence, 20 h. AID 2546;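 note: Gal4-VP16 expression switched on by copper sulfate through the metallothionein promoter; % is set by controls: 0 for no effect and ±100 for the full control effect; nearly all actives have a fitted effect of over 50% in size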
RORg inh – ROR gamma (mouse) transcription inhibition | AID 2551 | Potency, µM (top dose mostly 53.6 µM), for inactives: at the top dose activity change, negative = inhibition, most hits filed as inhibitors | Drosophila S2 Gal4-RORgamma UAS-luciferase reporter, 20 h | 310,000 compounds, 5.4% hits; note: % is set by controls: 0 for no effect and ±100 for the full control effect; nearly all actives have a fitted effect of over 60% in size
Target sequence (P51450 whole entry, looked up, the tested form may be a part): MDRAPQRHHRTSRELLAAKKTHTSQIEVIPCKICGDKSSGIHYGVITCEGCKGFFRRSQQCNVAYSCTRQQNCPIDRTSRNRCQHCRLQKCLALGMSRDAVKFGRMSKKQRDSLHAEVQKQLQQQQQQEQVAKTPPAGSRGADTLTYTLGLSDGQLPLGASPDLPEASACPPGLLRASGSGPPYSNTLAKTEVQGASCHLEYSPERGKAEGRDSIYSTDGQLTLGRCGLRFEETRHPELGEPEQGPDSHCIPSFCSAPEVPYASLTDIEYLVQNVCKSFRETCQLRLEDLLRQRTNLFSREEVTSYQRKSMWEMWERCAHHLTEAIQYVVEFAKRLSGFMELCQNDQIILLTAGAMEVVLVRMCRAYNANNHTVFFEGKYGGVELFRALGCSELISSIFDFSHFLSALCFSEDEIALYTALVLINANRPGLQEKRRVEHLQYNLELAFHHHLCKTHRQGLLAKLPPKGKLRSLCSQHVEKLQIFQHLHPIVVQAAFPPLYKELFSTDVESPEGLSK
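ROR gamma transcriptional activity was tracked as Gal4-UAS luciferase output in stably transfected Drosophila Schneider cells, with compound added 1 hr before 700 uM copper sulfate induction and a 20 hr ambient-temperature incubation.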
ATXN2 expr inh – reduces ATXN2 reporter expression in HEK-293 cells; HEK-293 ATXN2-luciferase reporter, luminescence, 24 h; Potency, µM (highest dose often 57 µM), inactives show top-dose activity change, negative = inhibition, actives largely listed as inhibitors; 360,000 compounds, 0.72% hits; note: % is set by controls: 0 for no effect and ±100 for the full control effect; nearly all actives have a fitted effect of over 55% in size
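ATXN2-luciferase reporter cells (luciferase flanked by upstream and downstream ATXN2 gene portions) were treated 24 h at 37 °C with compounds at up to 57 uM. SteadyGlo luminescence gave expression; GF-AFC fluorescence gave viability.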
* marks the source's active call; other numbers are inactive results; i = inactive; ? = inconclusive; / = not tested or not shown; [ ] = another dose, or the depositor's remark. Calls come from the whole dose curve; as a rule, active = well fitted curve in the direction sought with a large enough effect; inconclusive = small, poorly fitted or top-dose-only effect, or another doubt; inactive = no such curve, though single readings can be large; an effect the other way counts as inactive or inconclusive. Potency is the fitted concentration of half-maximal effect.

SMILES	TGFb SMAD3 inh	HepG2 viability	S2 tox	Gal4-VP16 FLuc	RORg inh	ATXN2 expr inh
Cc1cc(NS(=O)(=O)c2ccc(NC(=O)COc3c(C)ccc(C)c3C)cc2)nc(C)n1	-14.8%	-8.9%	i	/	/	-22.0%
CNc1cncc(-c2cccc(C(=O)N(C)C)c2)n1	-3.5%	1.8%	i	/	/	28.3%
CCc1ccc(C2c3[nH]c4ccccc4c3CCN2C(=O)CN2CCN(CC)CC2)cc1 (centres undefined)	?	12.6µM*	25.1µM*	-24.0%	-35.7%	?
CCOC(=O)N1CCC(N(CCOC)C(=S)Nc2cccc(SC)c2)CC1	-6.5%	-13.9%	i	4.0%[10 µM]	20µM*	-5.5%
Cc1cc(C)c2c(=O)n3c(nc2c1)C(Cc1ccc(O)cc1)NC(=O)c1cccnc1-3 (centres undefined)	?	-32.5%	?	/	/	-20.4%
CCOc1ccc(/C=C/C(=O)c2cccs2)cc1	/	/	/	-21.3%	22.4µM*	/
O=C(CN(C1CCCCC1)S(=O)(=O)c1ccc(F)cc1)NCC1CCCO1 (centres undefined)	4.47µM*	7.08µM*	?	/	/	-5.8%
COc1ccc(-c2cc(C(=O)Nc3sc4c(c3C#N)CCCC4)c3ccccc3n2)cc1	-18.0%	-17.8%	i	-5.7%	-16.2%	3.3%
Cc1c(C=O)c2ccccc2n1CCOc1ccccc1F	?	-7.6%	i	?	?	/
CCNc1nc(C23CC4CC(CC(C4)C2)C3)cs1	-9.1%	2.9%	i	?	10µM*	-11.0%
S=C(Nc1ccccc1)N1N=CCC1c1ccccc1 (centres undefined)	0.6%	-3.6%	i	7.94µM*	?	38.7%
O=C(Cc1ccc(Br)c2ccccc12)N/N=C/c1ccccn1	?	2.9%	i	-19.0%	7.94µM*	-38.0%[11.3 µM]
c1ccc(Nc2ccccc2)cc1	3.0%	15.7%	i	7.5%	4.2%	4.6%
CCCCCC(=O)Nc1nc2ccccc2[nH]1	13.7%	-2.5%	i	?	6.31µM*	30.9%
C=CCn1c(-c2csc(-c3ccccc3)n2)n[nH]c1=S	-13.4%	-4.2%	i	0.708µM*	3.98µM*	0.1%
Cc1cccc(C)c1NC(=O)C1c2ccccc2OCC(=O)N1Cc1ccc2c(c1)OCO2 (centres undefined)	/	/	i	/	/	15.2%
COc1ccc(CN(C)C(=O)/C=C/c2ccc(S(=O)(=O)N3CCCCCC3)cc2)cc1	?	-10.3%	i	/	/	-6.4%
CCC(c1nnnn1C1CCCC1)N(Cc1cccs1)Cc1cc2cc(C)ccc2[nH]c1=O (centres undefined)	2.9%	-10.2%	?	-20.1%	-12.9%	31.6µM*
CCc1nc2c(OCc3ccccc3C(=O)OC)cccn2c1N(C)C(=O)CC(C)C	17.2%	-0.1%	i	/	/	-18.6%
CCN1CCN(C(=O)c2cc(COc3ccc4ncccc4c3)on2)CC1	9.0%	12.6%	i	?	-43.9%	-24.3%
COc1ccc(C(=O)NC(=S)N(Cc2ccccc2)Cc2ccccc2)cc1	?	-23.5%	i	0.562µM*	0.159µM*	-37.0%
COc1cc2[nH]c(=S)nc(NCc3ccc(C)cc3)c2cc1OC	-4.3%	-18.4%	?	17.8µM*	6.31µM*	/
NC(=O)N/N=C/c1cn(-c2ccccc2)nc1-c1ccccc1	2.8%	-24.5%	i	?	-17.5%	67.0%
O=C(/C=C/Nc1ccc(F)c(F)c1)c1ccc(Br)cc1	-3.8%	-4.8%	i	-6.2%	10.2%	43.1%
Nc1cccc2nsnc12	11.5%	26.7%	i	-7.1%	-0.4%	-8.3%
O=C(CCOc1ccccc1)N(Cc1cccnc1)c1nc2c(Cl)cccc2s1	?	12.6µM*	/	/	/	/
COc1ccc(CCN(C)CCc2ccc(OC)c(OC)c2)cc1OC	3.1%	-17.2%	i	2.1%	8.3%	-7.6%
